# How the values were obtained:
# [1] = system: Vero E6 infected with SARS-CoV-2; test: morphology score (similarity to uninfected cells); higher = more like uninfected cells; details: 24 h
# [2] = system: Vero E6 infected with SARS-CoV-2; test: SARS-CoV-2 infection rate relative to infected DMSO; higher = more infection, active = 60 or less; details: 24 h
Compound,morphology score [1],SARS-CoV-2 infection rate [2]
CC12CCC(CC1=O)C2(C)C (stereo not drawn) [camphor-(+)] (10 µM),0.101,107% (inactive)
CCC(=O)N1CCOc2c(cc(-c3ccc(OC)c(OC)c3)cc2OC[C@H]2CCCN(C)C2)C1 (0.833333 µM),-0.0814,98.5% (inactive)
NCCCC[C@@H]1NC(=O)[C@@H](Cc2c[nH]c3ccccc23)NC(=O)[C@H](c2ccccc2)NC(=O)[C@@H]2C[C@@H](OC(=O)NCCN)CN2C(=O)[C@H](Cc2ccccc2)NC(=O)[C@H](Cc2ccc(OCc3ccccc3)cc2)NC1=O [pasireotide] (10 µM),-0.0469,104% (inactive)
CC(=O)S[C@@H]1CC2=CC(=O)CC[C@]2(C)[C@H]2CC[C@@]3(C)[C@@H](CC[C@@]34CCC(=O)O4)[C@H]12 [spironolactone] (10 µM),0.291,98.5% (inactive)
N#Cc1cc(-c2n[nH]c(-c3ccncc3)n2)ccn1 [topiroxostat] (10 µM),0.145,94.5% (inactive)
C[C@H](Cc1ccc2c(c1)OC(C(=O)O)(C(=O)O)O2)NC[C@H](O)c1cccc(Cl)c1 (10 µM),0.159,93.5% (inactive)
CC#C[C@]1(O)CC[C@H]2[C@@H]3CCC4=CC(=O)CCC4=C3[C@@H](c3ccc(N(C)C)cc3)C[C@@]21C [mifepristone] (10 µM),0.443,65.5% (inactive)
CN(c1nccc(=O)[nH]1)C1CCN(c2nc3ccccc3n2Cc2ccc(F)cc2)CC1 [mizolastine] (10 µM),0.211,106% (inactive)
COc1ccc(NC(=O)c2ccc(-c3ccc(-c4noc(C)n4)cc3C)cc2)cc1OCCN(C)C (0.833333 µM),0.282,53% (active)
CCO/N=C(\C(=O)N[C@@H]1C(=O)N2C(C(=O)[O-])=C(Sc3nc(-c4cc[n+](C)cc4)cs3)CS[C@H]12)c1nsc(NP(=O)(O)O)n1 [ceftaroline-fosamil] (10 µM),0.242,87.5% (inactive)
Oc1c(I)cc(Cl)c2cccnc12 [clioquinol] (10 µM),0.127,90% (inactive)
C[C@@H](C1=C(CCN(C)C)Cc2ccccc21)c1ccccn1 (racemic) [dimetindene] (10 µM),0.121,94.8% (inactive)
O=C(Nc1ccc(-c2ccncc2)cc1)N[C@H](CO)c1ccccc1 (0.833333 µM),0.489,94% (inactive)
Cc1cccc(Oc2cnc(=O)[nH]c2)c1 [tolimidone] (10 µM),0.147,106% (inactive)
CC(C)(Oc1ccc(Cl)cc1)C(=O)OCCOC(=O)c1cccnc1 [etofibrate] (10 µM),0.105,105% (inactive)
CNCc1cc(-c2ccccc2F)n(S(=O)(=O)c2cccnc2)c1 [vonoprazan] (10 µM),0.00653,114% (inactive)

Compound,morphology score [1],SARS-CoV-2 infection rate [2]
CC1(C)CNc2cc(NC(=O)c3cccnc3NCc3ccncc3)ccc21 [motesanib] (10 µM),0.196,108% (inactive)
NC(=O)NC1NC(=O)NC1=O (configuration not stated) [allantoin] (10 µM),-0.0426,104% (inactive)
CCN(CC)C(=O)/C(C#N)=C/c1cc(O)c(O)c([N+](=O)[O-])c1 [entacapone] (10 µM),0.149,102% (inactive)
COc1ccc(C(=O)Nc2sc3c(c2C(N)=O)CCCC3)cc1OC (10 µM),-0.0466,96.5% (inactive)
CCOC(=O)C(=O)Nc1cccc(OC)c1C(N)=O (10 µM),-0.179,102% (inactive)
Cc1nc(-c2cccnc2)sc1C(=O)Nc1ccccc1-c1cn2c(CN3CCOCC3)csc2n1 (10 µM),0.215,98% (inactive)
CCc1ccc2c(-c3cccc(Cl)c3)nc(=O)n(CC)c2n1 (10 µM),0.375,100% (inactive)
O=C(CCCl)NCc1ccccc1 [beclamide] (10 µM),0.278,97.5% (inactive)
"c1ccc([C@H]2CNCc3ccccc32)cc1 [4-phenyl-1,2,3,4-tetrahydroisoquinoline] (10 µM)",-0.263,114% (inactive)
O=C1CCC2CCC(=O)N12 [rolziracetam] (10 µM),-0.0425,106% (inactive)
Clc1ccc2c(c1)CCc1cccnc1C2=C1CCNCC1 [desloratadine] (10 µM),0.351,76% (inactive)
CO/N=C1/C[C@@H](C(=O)NC[C@@H](O)c2ccccc2)N(C(=O)c2ccc(-c3ccccc3C)cc2)C1 [OT-R-antagonist-1] (10 µM),0.118,98.5% (inactive)
C[C@@H]1CCC[C@H](C)N1NC(=O)c1ccc(Cl)c(S(N)(=O)=O)c1 [clopamide] (10 µM),-0.0797,103% (inactive)
CCC(O)(CC(N)=O)c1ccccc1 (configuration not stated) [3-hydroxy-3-phenylpentanamide] (10 µM),0.0251,112% (inactive)
CN(C)c1ccc2c(c1)Sc1cc(N(C)C)ccc1N2 [leucomethylene-blue] (0.833333 µM),0.0825,114% (inactive)

# Source: the supplement of paper PMC13380429
